mIDH1 inhibitor: human IDH1 R132H inhibition. actives 0.093% (n = 390,000). IDH1-R132H enzyme, NADPH consumption, diaphorase/resazurin fluorescence. Potency, µM (top dose mostly 76.6 µM), inactives show top-dose activity change, negative = inhibition, usual class: inhibitors. O75874; also: % is scaled to controls: 0 for no effect and ±100 for the full control effect; nearly all actives have a fitted effect of over 65% in size
Target sequence (O75874 whole entry R132H, stated change not applied): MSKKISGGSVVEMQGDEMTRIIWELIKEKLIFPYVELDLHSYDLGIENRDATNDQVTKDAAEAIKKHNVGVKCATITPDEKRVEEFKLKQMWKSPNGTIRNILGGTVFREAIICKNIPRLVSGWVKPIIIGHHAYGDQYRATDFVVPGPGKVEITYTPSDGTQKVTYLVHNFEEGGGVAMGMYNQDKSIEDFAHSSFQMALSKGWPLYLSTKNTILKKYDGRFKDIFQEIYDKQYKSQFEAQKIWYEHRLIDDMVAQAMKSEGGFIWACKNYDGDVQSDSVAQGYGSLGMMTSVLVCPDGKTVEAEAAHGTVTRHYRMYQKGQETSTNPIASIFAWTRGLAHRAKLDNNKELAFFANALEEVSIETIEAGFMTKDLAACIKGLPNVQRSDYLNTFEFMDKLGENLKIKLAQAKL
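IDH1-R132H (0.5 ug/mL dispensed) in pH 7.5 Tris buffer was preincubated 30 min with compound, then given a substrate mix of 0.016 mM NADPH and 2 mM alpha-KG for 80 min at room temperature; remaining NADPH was read by diaphorase/resazurin fluorescence.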
Apoferritin bind: binds horse apoferritin like a general anesthetic. apoferritin/1-aminoanthracene competitive binding, fluorescence. Potency, µM (doses to about 77.5 µM), for the others: at the top dose activity change, negative = displacement, hits mostly inhibitors. P02791. AID 485281. actives 0.074% (n = 350,000); also: % is scaled to controls: 0 for no effect and ±100 for the full control effect; nearly all actives have a fitted effect of over 20% in size
Target sequence (P02791 2-175 limits assumed): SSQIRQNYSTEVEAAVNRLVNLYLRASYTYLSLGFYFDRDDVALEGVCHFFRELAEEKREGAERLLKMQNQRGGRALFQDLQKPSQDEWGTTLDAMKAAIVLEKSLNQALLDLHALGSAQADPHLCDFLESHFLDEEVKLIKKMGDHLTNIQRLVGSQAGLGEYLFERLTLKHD
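Read-out: endpoint 1-AMA fluorescence, excitation 380 nm and emission 535 nm, after compounds sit 10 min at room temperature with 10 uM horse-spleen apoferritin in 50% saturated 1-AMA/PBS. Values come from four-parameter Hill fits.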
TrxR1 substrate: rat thioredoxin reductase 1 substrate activity; O89049; purified TrxR1 substrate turnover, NADPH consumption readout; Potency, µM (top dose mostly 114 µM), without a hit: at the highest dose activity change, negative = substrate turnover; actives 0.01% (n = 390,000); also: % is scaled to controls: 0 for no effect and ±100 for the full control effect; nearly all actives have a fitted effect of over 50% in size
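Rat TrxR1, dispensed at 90 nM, was prereduced with 400 uM NADPH (final) for 5 min at ~22 deg C, then incubated with compound 15 min before 400 uM selenite. A first-read NADPH fluorescence drop versus no-compound background flagged substrates.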
rTrxR1 inhibitor: rat TrxR1 inhibition; O89049; recombinant rTrxR1, NADPH fluorescence consumption, selenite substrate; Potency, µM (doses to about 114 µM), without a hit: at the top dose activity change, negative = inhibition, usual class: inhibitors; actives 1% (n = 390,000); also: % is scaled to controls: 0 for no effect and ±100 for the full control effect; nearly all actives have a fitted effect of over 65% in size
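Rat TrxR1 (90 nM in the dispensed reagent) was pre-reduced with 400 uM NADPH for 5 min at room temperature, then incubated with compound for 15 min. After 400 uM selenite was added, NADPH fluorescence (Ex 340/Em 450 nm) was followed for 8 min.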
ALOX12 inh: inhibitors of human 12S-lipoxygenase ALOX12; Potency, µM (top dose mostly 108 µM), for the others: at the top dose activity change, negative = inhibition, most hits filed as inhibitors; purified 12hLO, xylenol orange hydroperoxide absorbance; P18054; AID 1671190; actives 1.1% (n = 580,000); also: % is scaled to controls: 0 for no effect and ±100 for the full control effect
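Hydroperoxide product was detected by ferrous iron/xylenol orange as the 573 to 405 nm absorbance ratio. Arachidonic acid at 40 uM (final) was turned over for 30 min at room temperature by 150 nM human 12hLO, pH 7.0 Hepes buffer, after 15 min compound preincubation.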
Glioma ERSR ind: inducers of ER stress response in human glioma cells. U87-MG GRP78 promoter luciferase reporter, 16 h. Potency, µM, inactives show at the top dose activation, actives largely listed as activators. actives 0.02% (n = 420,000). AID 602332; also: series mostly up to about 76 µM; % of control where 0% means no effect; nearly all actives have a fitted effect of over 35% in size
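Stably transfected U87-MG human glioma cells carrying a GRP78-based luminescent sensor were seeded at 1000 cells/well, pin-dosed with compounds and incubated 16 h. Luciferase reagent was then added, and end-point luminescence was read after 10 min at room temperature.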
An asterisk follows results filed as active; i = inactive; ? = inconclusive; / = no result given; ! = not active in a repeat; [ ] = dose if it differs, or a comment. Hits are enriched below; roughly 1.7% of the tested compounds scored in any of these assays. Calls follow the shape of the dose curve; as a rule, active = well fitted curve in the direction sought with a large enough effect; inconclusive = small, poorly fitted or top-dose-only effect, or another doubt; inactive = no such curve, though single readings can be large; an effect the other way counts as inactive or inconclusive. Potency is read from the fitted curve at half-maximal effect.

SMILES	mIDH1 inhibitor	Apoferritin bind	TrxR1 substrate	rTrxR1 inhibitor	ALOX12 inh	Glioma ERSR ind
CCn1c(SCC(=O)Nc2nncs2)nnc1-c1ccc(C)cc1	/	/	/	/	3%	/
O=C(CCC1CCCC1)NCc1ccc(OCc2cccnc2)cc1	/	/	/	/	9%	/
Cn1c(SCC(=O)N2CCc3ccccc3C2)nnc1-c1ccncc1	1%	4%	12%[57.1 µM]	9%[57.1 µM]	-11%	-4%
CC1(C)CC(=O)C2=C(C1)OC(N)=C(C#N)C2C#Cc1ccccc1 (centres undefined)	0%	-14%	-3%	2.5µM*	?	?
CC(C)(C)CC(=O)N1CCC2(CC1)C(=O)N(CC(=O)Nc1ccc(F)cc1)CN2c1ccccc1	/	/	/	/	-8%	/
Cc1cc(S(=O)(=O)NCc2ccco2)c(C)cc1Cl	0%	-23%	-2%	71µM*	?	-1%
CCC(CC)NC(=O)C1CCc2nc(N3CCN(C(=O)C(C)C)CC3)sc2C1 (centres undefined)	/	/	/	/	35µM*	/
Cc1ccc(/C=C/C(=O)c2ccccc2)o1	/	/	/	/	14µM*	/
CCOC(=O)c1ccc(N2C(=O)c3cccc4c(C(=O)O)ccc(c34)C2=O)cc1	9%	-2%	-2%	-2%	16µM*	-3%
COc1ccc(NC(=O)Cn2ccn(-c3ccc(F)c(F)c3)c(=O)c2=O)cc1Cl	-22%	-5%	-6%	10%	-18%	-3%
CC(C)(C)c1cc(C(=O)N/N=C/c2ccc(-c3ccccc3[N+](=O)[O-])o2)n[nH]1	8%	-14%	-10%	?	-10%	0%
CC(=O)N1CCN(c2nc(-c3ccco3)c3c(c2C#N)CC(C)(C)SC3)CC1	-14%	-4%	13%[57.1 µM]	?	35µM*!	-7%
Cc1ccccc1CC(=O)N1CCC2(CC1)N(c1ccccc1)C(=O)CS2(=O)=O	/	/	/	/	34%	/
O=C(O)c1cc([N+](=O)[O-])ccc1NCc1ccccc1	13%	?	-3%[57.1 µM]	-9%[57.1 µM]	-19%	5%
COc1ccccc1S(=O)(=O)N1C[C@@H]2C(CN(C)C)[C@@H]2C1 (some centres undefined)	/	/	/	/	13%	/
Cc1c([N+](=O)[O-])nnn1-c1cc(Cl)cc(Cl)c1	7%	-13%	8%	16µM*	/	-2%
O=C(N/N=C\C=C\c1ccc([N+](=O)[O-])o1)c1cccs1	-1%	1%	-3%	7.9µM*	0%	3%
FC(F)Sc1ccc(NC(=S)NC(c2ccccc2)c2ccccc2)cc1	1%	10%	-5%[11.4 µM]	-19%[11.4 µM]	40µM*	3%
CC(C)(C)c1ccc(C(=O)NC(=S)NCc2ccco2)cc1	-6%	?	-2%	?	14µM*	2%
Cc1ccc(NS(=O)(=O)c2ccc(NC(=O)CSc3ccc(Cl)cc3)cc2)c(C)c1	1%	-12%	-1%	16%	32µM*	-4%
Cc1nsc(N)c1C(=O)OCc1csc(-c2ccccc2)n1	/	/	/	/	25µM*	/
Cn1c(=O)c2c(ncn2CC(=O)NC(=O)NC2CCCC2)n(C)c1=O	/	/	/	/	19%	/
CC1CC1c1ccc(/C=C/C(=O)N(Cc2ccccc2)C2CC2)o1 (centres undefined)	/	/	/	/	8.9µM*	/
Fc1ccc(N/N=C/c2ccc(F)c(F)c2)c(F)c1	/	/	/	/	7.9µM*	/
CCOC(=O)N/N=C\c1ccc([N+](=O)[O-])o1	2%	-20%	-6%	7.1µM*	-18%	-3%
SMILES	mIDH1 inhibitor	Apoferritin bind	TrxR1 substrate	rTrxR1 inhibitor	ALOX12 inh	Glioma ERSR ind
CCN(c1ccccc1)S(=O)(=O)c1ccc(N2CCN(c3ccc(O)cc3)CC2)nc1	15%	/	-5%[57.1 µM]	7%[57.1 µM]	20µM*	-1%
COc1ccc(C(=O)O)cc1Br	/	/	/	/	-3%	/
Cc1scc(C(=O)NCC2CCCCC2)c1C	/	/	/	/	16µM*	/
COc1ccccc1C(=O)N(Cc1cc2ccccc2[nH]c1=O)c1ccc(C)cc1	/	/	/	/	-14%	/
O=C1NCC2(CCN(c3nccc(CCC(F)(F)F)n3)CC2)O1	/	/	/	/	17%	/
C/C(=N\NC(=S)Nc1ccc(F)cc1)c1ccc2c(c1)OCCO2	-1%	-11%	-18%	-29%	35µM*	1%
O=C1CS(=O)(=O)N(Cc2cccc(F)c2)c2ccc(Br)cc21	5%	/	-4%	79µM*	?	-2%
COc1ccccc1-c1cc(C(=O)O)c2cccc(C)c2n1	/	/	/	/	10µM*	/
CC1=Nc2cc(C(=O)NC3CCCC3)ccc2Sc2ccc(Br)cc21	-1%	4%	-1%	-4%	0%	-6%
CCOC(=O)c1ccc(NC(=O)COC(=O)c2cc(C)nc3ccccc23)cc1	/	/	/	/	-6%	/
CN(C)S(=O)(=O)c1cccc(NC(=O)C2Cc3ccccc3CN2C(=O)c2ccco2)c1 (centres undefined)	4%	0%	4%	56µM*	?	14%
CC(C)c1ccccc1NC(=O)C(Sc1ccccc1)c1ccccc1 (centres undefined)	/	/	/	/	-5%	/
COc1ccc(C(=O)CSc2nnc(-c3cccnc3)n2Cc2ccco2)cc1	9%	-21%	-9%	50µM*	?	1%
COCCNC(=O)CS(=O)Cc1nc(-c2ccccc2C)oc1C (centres undefined)	1%	-1%	7%	16µM*	16%	4%
Cc1ccc(NC(=O)c2nc(S(=O)(=O)Cc3ccccc3)ncc2Cl)cc1	5%	?	-2%	8.9µM*	-21%	-18%
COc1ccc2c(c1)CCc1cc(C(=O)O)sc1-2	-9%	32%	i	45µM*	-28%	0%
CCOC(=O)C1=C(C)OC(N)=C(C#N)C1c1ccc(C(F)(F)F)cc1 (centres undefined)	/	/	/	/	16µM*	/
COc1ccc(C(=O)NC(=S)NNC(=O)c2ccccc2C)cc1	9%	/	8%[57.1 µM]	-6%[57.1 µM]	45µM*	?
Fc1ccc(CN2CCCCCCC2)c(F)c1	7%	-3%	2%[0.457 µM]	15%	0.45µM*	-6%
FC(F)Sc1ccc(NC(=S)NC2CCCCC2)cc1	-3%	-22%	-1%[57.1 µM]	0%[57.1 µM]	?	2%
